Reference: PubChem BioAssay AID624260 (Broad Institute, 2012)
The whole screen tested about 44,000 compounds, of which about 30 (0.07%) were called active. Roughly 1% stayed inconclusive and do not appear here. Cut-off read from the data, not from the text of the source: active = inhibition above about 54% (passing the limit was not always enough); inconclusive = no clear call, values can overlap the other calls. The full list was thinned out, with actives kept by preference.

Target: Histone-lysine N-methyltransferase NSD2 (Homo sapiens) (UniProt O96028)
Sequence (O96028 whole entry, looked up): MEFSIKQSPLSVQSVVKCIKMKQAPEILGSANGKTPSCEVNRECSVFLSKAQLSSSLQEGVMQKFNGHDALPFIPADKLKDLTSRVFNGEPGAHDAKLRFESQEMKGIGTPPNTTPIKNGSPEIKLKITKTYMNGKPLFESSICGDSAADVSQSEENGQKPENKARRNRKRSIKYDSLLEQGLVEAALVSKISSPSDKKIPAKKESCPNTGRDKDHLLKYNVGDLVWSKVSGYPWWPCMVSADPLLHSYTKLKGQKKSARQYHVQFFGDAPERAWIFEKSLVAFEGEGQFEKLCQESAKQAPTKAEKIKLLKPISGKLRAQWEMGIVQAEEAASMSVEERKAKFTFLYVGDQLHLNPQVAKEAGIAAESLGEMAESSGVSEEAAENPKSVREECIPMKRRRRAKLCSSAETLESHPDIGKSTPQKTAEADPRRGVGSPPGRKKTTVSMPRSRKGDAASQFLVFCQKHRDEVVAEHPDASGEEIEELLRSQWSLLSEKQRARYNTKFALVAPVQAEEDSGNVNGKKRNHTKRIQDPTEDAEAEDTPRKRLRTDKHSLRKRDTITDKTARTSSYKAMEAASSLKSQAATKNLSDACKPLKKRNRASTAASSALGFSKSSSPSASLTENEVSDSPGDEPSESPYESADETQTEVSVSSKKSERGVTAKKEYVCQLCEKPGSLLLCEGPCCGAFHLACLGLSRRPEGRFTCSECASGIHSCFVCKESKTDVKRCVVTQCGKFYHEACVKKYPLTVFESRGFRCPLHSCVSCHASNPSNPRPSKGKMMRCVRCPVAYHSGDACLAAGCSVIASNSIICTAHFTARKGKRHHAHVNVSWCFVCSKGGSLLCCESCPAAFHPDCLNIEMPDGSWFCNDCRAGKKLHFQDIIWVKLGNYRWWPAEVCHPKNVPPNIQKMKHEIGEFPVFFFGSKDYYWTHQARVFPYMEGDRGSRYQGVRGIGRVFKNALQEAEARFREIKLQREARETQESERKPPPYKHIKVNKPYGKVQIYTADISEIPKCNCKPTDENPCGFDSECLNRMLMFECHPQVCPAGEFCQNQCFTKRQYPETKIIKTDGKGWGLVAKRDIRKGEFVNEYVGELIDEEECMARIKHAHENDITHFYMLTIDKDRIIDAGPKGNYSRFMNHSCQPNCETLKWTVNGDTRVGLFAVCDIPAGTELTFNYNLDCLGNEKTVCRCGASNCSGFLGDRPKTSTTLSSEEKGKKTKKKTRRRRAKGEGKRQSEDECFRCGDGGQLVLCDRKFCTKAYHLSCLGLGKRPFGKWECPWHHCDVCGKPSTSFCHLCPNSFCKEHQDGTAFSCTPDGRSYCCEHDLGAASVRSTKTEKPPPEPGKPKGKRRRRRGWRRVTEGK
Test: NSD2 histone methyltransferase activity blockers – biochemical, plate reader, single point, primary screen (AID 624260);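 note: inhibitors reduce the monomethyl H3K36 fluorescence signal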
Details: NSD2-SET H3K36me1 DELFIA fluorescence, at 12.5 µM, hits give high values

inhibition, inactive:
CN(C)CC(=O)Nc1ccc2c(c1)[C@H]1C[C@@H](CC(=O)NCc3ccc(-c4ccccc4)cc3)O[C@H](CO)[C@H]1O2 3.66%
C[C@@H]1CN([C@@H](C)CO)C(=O)c2cc(-c3ccncc3)cnc2O[C@@H]1CN(C)C(=O)C1CCCCC1 1.45%
C[C@@H]1CN([C@H](C)CO)C(=O)c2cc(C3=CCCCC3)cnc2O[C@@H]1CN(C)C(=O)c1ccc2c(c1)OCO2 -0.482%
C[C@H]1CN([C@@H](C)CO)S(=O)(=O)c2ccc(-c3ccncc3)cc2O[C@@H]1CN(C)C(=O)CC1CC1 -0.24%
C[C@@H]1CN([C@@H](C)CO)C(=O)Cc2cc(NS(C)(=O)=O)ccc2O[C@H]1CN(C)S(=O)(=O)c1ccc(F)cc1 5.39%
COc1ccccc1S(=O)(=O)N(C)C[C@H]1Oc2cc(C#CCC3CCCC3)ccc2S(=O)(=O)N([C@@H](C)CO)C[C@H]1C -4.13%
C[C@H](CO)N1C[C@H](C)[C@H](CN(C)C(=O)Nc2ccc3c(c2)OCO3)Oc2cc(C#Cc3ccncc3)ccc2S1(=O)=O 2.61%
C[C@H]1CN([C@@H](C)CO)C(=O)c2cccc(NC(=O)Nc3ccc(C(F)(F)F)cc3)c2O[C@H]1CN(C)CC1CCCCC1 1.34%
C[C@@H]1CN([C@H](C)CO)C(=O)c2cc(-c3ccc(F)cc3)cnc2O[C@@H]1CN(C)C(=O)C1CCC1 8.32%
C[C@H](CO)N1C[C@H](C)[C@H](CN(C)CC2CCCC2)Oc2ncc(Br)cc2C1=O 0.26%
CC(C)CC#Cc1cnc2c(c1)C(=O)N([C@@H](C)CO)C[C@@H](C)[C@@H](CN(C)C(=O)c1cccnc1)O2 -0.174%
CC(=O)N(C)C[C@H]1Oc2cc(C#CCN(C)C)ccc2S(=O)(=O)N([C@H](C)CO)C[C@H]1C -0.922%
CC(=O)N(C)C[C@@H]1Oc2ncc(-c3ccccc3F)cc2C(=O)N([C@H](C)CO)C[C@@H]1C -4.17%
CNC[C@H]1Oc2cc(C#CCOC)ccc2S(=O)(=O)N([C@@H](C)CO)C[C@H]1C -0.881%
C[C@@H]1CN([C@@H](C)CO)C(=O)Cc2cc(NS(=O)(=O)c3ccc(Cl)cc3)ccc2O[C@H]1CN(C)C(=O)Nc1cccc2ccccc12 -4.23%
COc1ccc(-c2cnc3c(c2)C(=O)N([C@@H](C)CO)C[C@H](C)[C@H](CN(C)C(=O)Cc2cccnc2)O3)cc1 -0.562%
CCCNC(=O)N(C)C[C@H]1Oc2ncc(C#CC(C)C)cc2C(=O)N([C@@H](C)CO)C[C@@H]1C -3.03%
C[C@H](NC(=O)C[C@@H]1CC[C@H](NC(=O)CN2CCOCC2)[C@H](CO)O1)c1ccccc1 -3.53%
Cc1ccc(-c2ccc3c(c2)O[C@H](CN(C)C(=O)Nc2ccccc2)[C@@H](C)CN([C@@H](C)CO)S3(=O)=O)cc1 -6.18%
C[C@H](CO)N1C[C@H](C)[C@H](CN(C)Cc2ccncc2)Oc2cc(-c3cncnc3)ccc2S1(=O)=O -4.69%
CC(C)NC(=O)N(C)C[C@H]1Oc2ncc(-c3ccc(C(=O)N(C)C)cc3)cc2C(=O)N([C@H](C)CO)C[C@H]1C 1.31%
C[C@@H]1CN([C@@H](C)CO)C(=O)Cc2cc(NC(=O)C3CC3)ccc2O[C@H]1CN(C)C(=O)NC1CCCCC1 4.29%
C[C@H](CO)N1C[C@H](C)[C@@H](CN(C)C(=O)C2CCCCC2)Oc2cc(C3=CCCC3)ccc2S1(=O)=O -2.1%
CCC(=O)N(C)C[C@@H]1Oc2cc(-c3ccc(OC)cc3)ccc2S(=O)(=O)N([C@@H](C)CO)C[C@H]1C 1.75%
COc1ccccc1NC(=O)N[C@H]1CC[C@@H](CC(=O)NCc2ccc(Cl)c(Cl)c2)O[C@H]1CO -9.36%
C[C@@H]1CN([C@H](C)CO)C(=O)c2cc(NS(=O)(=O)c3ccccc3)ccc2O[C@@H](C)CCCCO[C@H]1CN(C)S(=O)(=O)c1ccc(Cl)cc1 -1.56%
C[C@H]1CN([C@@H](C)CO)S(=O)(=O)c2ccc(Br)cc2O[C@H]1CN(C)C(=O)C1CC1 6.22%
Cc1ccc(S(=O)(=O)Nc2ccc3c(c2)C(=O)N([C@H](C)CO)C[C@@H](C)[C@@H](CN(C)C)OCCCC[C@@H](C)O3)cc1 -3.71%
C[C@@H]1CN([C@@H](C)CO)S(=O)(=O)c2ccc(-c3cccc(C(=O)N(C)C)c3)cc2O[C@@H]1CN(C)C 1.16%
CCC(=O)N(C)C[C@H]1Oc2cc(-c3ccc(C)cc3)ccc2S(=O)(=O)N([C@@H](C)CO)C[C@H]1C -0.743%
C/C=C/c1cnc2c(c1)C(=O)N([C@@H](C)CO)C[C@@H](C)[C@H](CN(C)C(=O)c1cnccn1)O2 0.45%
O=C(C[C@H]1C[C@@H]2c3cc(NC(=O)CC4CC4)ccc3O[C@@H]2[C@@H](CO)O1)NCc1cc(F)ccc1F 9.35%
C[C@H](CO)N1C[C@H](C)[C@@H](CN(C)CC2CC2)Oc2ccc(NC(=O)CCCN(C)C)cc2CC1=O 3.07%
COCC#Cc1ccc2c(c1)O[C@@H](CN(C)S(C)(=O)=O)[C@H](C)CN([C@H](C)CO)S2(=O)=O -5.23%
Cc1ccccc1-c1ccc2c(c1)O[C@@H](CN(C)Cc1ccc(C(=O)O)cc1)[C@H](C)CN([C@H](C)CO)S2(=O)=O -1.98%
Cc1ccccc1S(=O)(=O)N(C)C[C@@H]1OCc2ccccc2-c2c(n(C)c3ccccc23)C(=O)N([C@H](C)CO)C[C@H]1C -9.38%
CCCNC(=O)C[C@H]1C[C@@H]2c3cc(NC(=O)C4CCOCC4)ccc3O[C@@H]2[C@@H](CO)O1 11%
COc1ccc(S(=O)(=O)Nc2ccc3c(c2)C(=O)N([C@@H](C)CO)C[C@H](C)[C@@H](CN(C)S(=O)(=O)c2ccc(C)cc2)OCCCC[C@@H](C)O3)cc1 -8.56%
CN1CCN(C(=O)C[C@H]2C[C@H]3c4cc(NC(=O)C5CCC5)ccc4O[C@H]3[C@H](CO)O2)CC1 5.87%
CCC(=O)N(C)C[C@@H]1Oc2cc(-c3ccccc3OC)ccc2S(=O)(=O)N([C@H](C)CO)C[C@H]1C -2.36%
C[C@H]1CN([C@@H](C)CO)S(=O)(=O)c2ccc(C3=CCCC3)cc2O[C@H]1CN(C)C(=O)Cc1ccncc1 -1.21%
Cc1noc(C)c1NC(=O)N(C)C[C@@H]1OCCCC[C@H](C)Oc2ccc(NC(=O)C3CCCCC3)cc2C(=O)N([C@H](C)CO)C[C@@H]1C 3.93%
COc1ccc(C#Cc2cnc3c(c2)C(=O)N([C@H](C)CO)C[C@H](C)[C@H](CN(C)C(=O)CC2CC2)O3)cc1 -0.614%
COC(=O)C[C@H]1C=C[C@H](NC(=O)Nc2ccc(C(F)(F)F)cc2)[C@@H](CO)O1 -4.85%
C[C@@H]1CN([C@H](C)CO)S(=O)(=O)c2ccc(C#CCN(C)C)cc2O[C@H]1CN(C)C(=O)CC1CC1 2.71%
Cc1ccc(-c2ccc3c(c2)O[C@H](CN(C)C(=O)Nc2ccc(C(F)(F)F)cc2)[C@@H](C)CN([C@H](C)CO)S3(=O)=O)cc1 -7.32%
